# Test results reported in PubChem BioAssay (Tox21).
# Results filed as inconclusive are left out. A number with no mark means an inactive call. Active and inactive are the calls of the source. Calls follow the shape of the full dose curve.
# Biological target: Progesterone receptor (Homo sapiens) (UniProt P06401)
# Assay: qHTS assay to identify small molecule agonists of the progesterone receptor (PR) signaling pathway (AID 1346784); also: nearly all actives have a fitted effect of over 30% in size
# Details: PR-UAS-bla HEK293T, beta-lactamase FRET ratio, 16 h; series mostly up to 92.4 µM; activation: at the top concentration
# Source text: U.S. Tox21 Program National Center for Advancing Translational Sciences [NCATS] NIH Chemical Genomics Center [NCGC] U.S. Environmental Protection Agency [EPA] National Institutes of Environmental Health Sciences [NIEHS] National Toxicology Program [NTP] U.S. Food and Drug Administration [FDA] […] Endocrine disrupting chemicals (EDCs) and their interactions with steroid hormone receptors like PR causes disruption of normal endocrine function. To identify the compounds that activate PR signaling, a PR-UAS-bla GripTite cell line i.e. PR-UAS-bla HEK 293T (Invitrogen, Carlsbad, CA, USA) containing a beta-lactamase reporter gene under the control of an Upstream Activator Sequence (UAS) was used to screen Tox21 10K compound library.
# Tox21 Assay Protocol Summary: PR-UAS-bla HEK 293T cells were dispensed at 3,000 cells/5 uL of assay medium containing 2% charcoal stripped FBS per well into black wall/clear-bottom 1536-well plates using a Multidrop Combi (ThermoFisher Scientific, Waltham, MA) dispenser. After the assay plates were incubated at a 37C and 5% CO2 for 6hr, 23 nL of compounds dissolved in DMSO, positive controls or DMSO only was transferred to the assay plate by a Pintool station (Kalypsys, San Diego, CA). The plates were incubated at 37C and 5% CO2 for 16hr. Then 1 uL of LiveBLAzer B/G FRET substrate was added using a BioRAPTR FRD (Flying Reagent Dispenser, Aurora Discovery, San Diego, CA). After the plates were incubated at room temperature for 2 hours, fluorescence intensity was measured by an Envision plate reader (PerkinElmer, Shelton, CT).
# % is scaled to controls: 0 for no effect and ±100 for the full control effect; potency is read from the fitted curve at half-maximal effect.
# Progesterone receptor (Homo sapiens), sequence (P06401 whole entry, looked up): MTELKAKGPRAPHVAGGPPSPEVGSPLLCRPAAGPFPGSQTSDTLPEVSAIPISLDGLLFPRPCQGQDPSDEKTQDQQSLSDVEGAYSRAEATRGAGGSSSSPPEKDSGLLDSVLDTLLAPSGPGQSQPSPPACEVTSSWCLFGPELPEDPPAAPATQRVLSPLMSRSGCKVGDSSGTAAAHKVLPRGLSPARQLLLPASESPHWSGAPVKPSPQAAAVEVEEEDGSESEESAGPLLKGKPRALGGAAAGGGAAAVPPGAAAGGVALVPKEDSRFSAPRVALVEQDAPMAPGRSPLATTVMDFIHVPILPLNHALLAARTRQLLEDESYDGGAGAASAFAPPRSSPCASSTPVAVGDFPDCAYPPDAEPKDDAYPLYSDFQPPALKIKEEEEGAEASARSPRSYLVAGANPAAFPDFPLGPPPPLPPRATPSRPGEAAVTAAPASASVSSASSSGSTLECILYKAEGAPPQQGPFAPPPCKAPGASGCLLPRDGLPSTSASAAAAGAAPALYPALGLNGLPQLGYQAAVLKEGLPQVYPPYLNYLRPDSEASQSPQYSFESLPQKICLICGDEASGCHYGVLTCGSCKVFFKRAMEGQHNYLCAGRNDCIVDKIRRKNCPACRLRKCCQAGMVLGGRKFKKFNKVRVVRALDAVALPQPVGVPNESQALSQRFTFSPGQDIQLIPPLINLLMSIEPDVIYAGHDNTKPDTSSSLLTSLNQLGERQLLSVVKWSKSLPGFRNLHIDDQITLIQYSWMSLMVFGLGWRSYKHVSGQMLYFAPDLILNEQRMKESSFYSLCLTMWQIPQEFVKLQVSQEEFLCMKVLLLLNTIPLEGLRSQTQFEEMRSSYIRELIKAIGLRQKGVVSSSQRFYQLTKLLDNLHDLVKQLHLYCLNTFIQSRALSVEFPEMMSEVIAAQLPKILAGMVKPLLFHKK
Structure (SMILES),activation,Potency
C/C=C1\[C@H]2C=C(C)C[C@]1(N)c1ccc(=O)[nH]c1C2,-0.804% [at 42.5 µM],–
FC(F)(Cl)C(F)(Cl)Cl,1.96%,–
Oc1ccc(Oc2ccccc2)cc1,-0.835%,–
O=c1[nH][nH]c2ccccc12,-2.85%,–
CC1(C)CC(O)CC(C)(C)N1[O],-0.981%,–
S=c1[nH][nH]c(=S)s1,7.26%,–
COc1cc(C)c(Cc2cnc(N)nc2N)cc1OC,4.95% [at 42.5 µM],–
CCC(C)C1N=C(C)C(C)S1 (stereo not given),0.737%,–
CC/C=C/CCO,-2.65%,–
O=C(O)c1c2ccccc2cc2ccccc12,-0.849%,–
CCCCCCCCNC,-0.164%,–
CCCCCCCCCC(C)C=O (stereo not given),0.187%,–
OCCCO,-0.818%,–
CCCN(C1CCN(C(=O)C2CCNCC2)CC1)[C@@H]1CCc2ccc(OC)cc2C1,-5.03%,–
C=CC(=O)OCCCCCCCCCC,0.0363%,–
O=[N+]([O-])c1ccccc1CCO,0.786%,–
CCCCCCCCCCCCCCCCN,-1.87% [at 42.5 µM],–
Cc1nc2sccn2c(=O)c1CCN1CCC(=C(c2ccc(F)cc2)c2ccc(F)cc2)CC1,-3.9% [at 42.5 µM],–
O=C(Nc1ccccc1)c1cc([N+](=O)[O-])ccc1Cl,-3.1%,–
N#CCCCC(C#N)CCC#N (stereo not given),-2.29%,–

Structure (SMILES),activation,Potency
O=C(O)c1cc(C(=O)O)c(C(=O)O)cc1C(=O)O,0%,–
CCc1ccc(C(=O)C(C)CN2CCCCC2)cc1 (stereo not given),-1.57% [at 42.5 µM],–
O=C1c2ccccc2C(=O)C1c1ccc2ccccc2n1,3.73% [at 42.5 µM],–
CC(C)CCCCCOC(=O)CS,-1.79%,–
NCCOCCOCCN,-2.39%,–
O=C(Nc1ccc2c(c1)Cc1ccccc1-2)C(F)(F)F,3.91%,–
CCN(CCCCOC(=O)c1ccc(OC)c(OC)c1)C(C)Cc1ccc(OC)cc1 (stereo not given),-0.711% [at 42.5 µM],–
SCCOCCOCCS,0.445%,–
c1ccc(CCNc2nc(-c3ccccc3)cs2)cc1,7.66% [at 42.5 µM],–
COc1ccc(/C=C/c2cc(OC)cc(=O)o2)cc1,1.34% [at 42.5 µM],–
CC(C)(C)c1cc(C=O)cc(C(C)(C)C)c1O,-0.0232% [at 42.5 µM],–
CCC(=O)O[C@]1(C(=O)COC)[C@@H](C)C[C@H]2[C@@H]3CCC4=CC(=O)C=C[C@]4(C)C3(F)[C@@H](O)C[C@@]21C (stereo not given in full),–,376 nM (active)
CCOC(OCC)OCC,0.789%,–
CC1=CC(=C(c2ccc(N)cc2)c2ccc(N)cc2)C=CC1=N,–,390 nM (active)
C[C@H](CN1CCCC1)C(=O)c1ccc(C(F)(F)F)cc1,1.01% [at 42.5 µM],–
Cc1ccc(NC=O)c(C)c1,0.414%,–
CCOC(=O)CC(O)(CC(=O)OCC)C(=O)OCC,-1.6%,–
Nc1ccc(C(=O)Oc2ccccc2)c(O)c1,-0.314% [at 42.5 µM],–
O=C(Cl)c1cc(Cl)cc(Cl)c1,-0.331%,–
CCCCCO,0.524%,–
